Results as given in PubChem BioAssay (Tox21).
Values without a mark were called inactive. Inconclusive results are not listed. Entries that show only a call come without a potency. Activity calls are given as the source filed them. Unless noted, calls follow the shape of the full dose curve.

Assays:
[1] = Nuclear factor erythroid 2-related factor 2/antioxidant responsive element (Nrf2/ARE) small molecule agonists: qHTS cell viability counter screen in human keratinocytes (AID 1919968; active = well fitted curve in the direction sought with a large enough effect in the repeat runs; an effect the other way counts as inactive or inconclusive; also: nearly all actives have a fitted effect of over 55% in size; also: potency is read from the fitted curve at half-maximal effect)
Method in brief: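 KeratinoSens cells (HaCaT keratinocytes stably carrying an ARE-luciferase reporter) were seeded at 1,500 cells/well and rested 5 h at 37 C/5% CO2. They were then exposed to compounds in DMSO for 23 h. Viability was read by CellTiter-Fluor fluorescence after 1 h.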

[2] = Nuclear factor erythroid 2-related factor 2/antioxidant responsive element (Nrf2/ARE) small molecule agonists: luciferase reporter gene qHTS assay in human keratinocytes (AID 1919969); also: nearly all actives have a fitted effect of over 35% in size; also: potency is read from the fitted curve at half-maximal effect
[3] = target: Gonadotropin-releasing hormone receptor (Homo sapiens) (UniProt P30968); assay: Human gonadotropin-releasing hormone receptor (GnRHR) small molecule agonists, calcium flux assay in GnRHR-HEK293 cells (AID 1920063); also: nearly all actives have a fitted effect of over 35% in size
Sequence of Gonadotropin-releasing hormone receptor (Homo sapiens) (P30968 whole entry, looked up): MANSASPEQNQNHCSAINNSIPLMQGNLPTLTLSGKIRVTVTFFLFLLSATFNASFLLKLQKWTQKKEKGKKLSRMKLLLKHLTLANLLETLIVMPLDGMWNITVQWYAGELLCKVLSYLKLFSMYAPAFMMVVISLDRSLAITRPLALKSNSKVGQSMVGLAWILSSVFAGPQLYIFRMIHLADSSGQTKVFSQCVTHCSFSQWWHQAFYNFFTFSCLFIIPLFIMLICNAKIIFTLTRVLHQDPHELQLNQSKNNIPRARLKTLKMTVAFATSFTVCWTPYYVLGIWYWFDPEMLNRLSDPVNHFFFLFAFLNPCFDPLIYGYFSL
Method in brief: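 HEK293 cells stably expressing human GnRHR were plated 18 h at 37 °C, loaded with calcium dye 1 h at 37 °C, then given compound in agonist mode; fluorescence (Ex/Em 480/540) read kinetically for 3 min at 1 s intervals.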

[4] = target: KiSS-1 receptor (Homo sapiens) (UniProt Q969F8); assay: Human kisspeptin (KISS1R) small molecule agonists, calcium flux assay in KISS1R-HEK293 cells (AID 1920064; active = well fitted curve in the direction sought with a large enough effect in the repeat runs; an effect the other way counts as inactive or inconclusive)
Sequence of KiSS-1 receptor (Homo sapiens) (Q969F8 whole entry, looked up): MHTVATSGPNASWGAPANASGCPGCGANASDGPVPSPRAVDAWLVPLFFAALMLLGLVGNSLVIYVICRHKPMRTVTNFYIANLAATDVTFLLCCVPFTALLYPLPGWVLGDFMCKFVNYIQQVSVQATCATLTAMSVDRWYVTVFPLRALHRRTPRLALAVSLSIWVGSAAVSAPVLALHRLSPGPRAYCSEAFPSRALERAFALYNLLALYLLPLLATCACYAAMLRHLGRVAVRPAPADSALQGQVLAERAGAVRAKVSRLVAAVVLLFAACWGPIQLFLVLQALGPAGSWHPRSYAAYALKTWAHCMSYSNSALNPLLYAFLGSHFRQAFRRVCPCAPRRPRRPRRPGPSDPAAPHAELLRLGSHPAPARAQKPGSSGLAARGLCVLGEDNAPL
Method in brief: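 HEK293 cells stably expressing human KISS1R were plated 18 h at 37 °C, loaded with calcium dye for 1 h at 37 °C, then given compound by pin tool. Fluorescence (Ex/Em 480/540) was read kinetically for 3 min.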

[5] = G protein-coupled receptor (GPCR) small molecule agonists, calcium flux assay: HEK293 wild type cell line counter screen (AID 1920065)
Method in brief: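 Cells were plated and cultured 18 h at 37 C/5% CO2, then loaded with calcium dye for 1 h at 37 C. Compounds in DMSO were pin-transferred in agonist mode, and fluorescence (Ex/Em 480/540) was read kinetically for 3 min at 1 s intervals.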

[6] = p53 small molecule agonists, cell-based qHTS assay with rat liver microsomes (AID 1963578)
Method in brief: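 With rat liver microsomes and NADPH present (0.5 mg/mL final each), p53RE-bla cells are treated with compound for 16 h at 37 C. LiveBLAzer detection mixture is then applied for 2 h at room temperature in the dark.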

[7] = p53 small molecule agonists, cell-based qHTS assay with rat liver microsomes: qHTS cell viability counter screen (AID 1963580); also: nearly all actives have a fitted effect of over 45% in size; also: potency is read from the fitted curve at half-maximal effect
Method in brief: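 Viability is assessed in parallel with the p53 reporter read: HCT-116 p53RE-bla cells receive compounds plus rat microsomes and NADPH (0.5 mg/mL final apiece), incubate 16 h at 37 C, and then CellTiter-Glo luminescence is recorded.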

[8] = p53 small molecule agonists, cell-based qHTS assay: qHTS cell viability counter screen (AID 1963581); also: nearly all actives have a fitted effect of over 45% in size; also: potency is read from the fitted curve at half-maximal effect
Method in brief: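 p53RE-bla HCT-116 cells were exposed to compounds for 16 h at 37 C; after the beta-lactamase FRET read in the same wells, CellTiter-Glo was added and luminescence (intracellular ATP) read after 30 min at room temperature.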

[9] = p53 small molecule agonists, cell-based qHTS assay (AID 1963582; active = well fitted activation curve with a large enough effect in the signal ratio in the repeat runs, not every such curve was filed as active; the % refers to the signal ratio; also: potency is read from the fitted curve at half-maximal effect)
Method in brief: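 p53RE-bla beta-lactamase reporter cells rested 5 h at 37 C/5% CO2, then received compounds in DMSO by pin transfer and were incubated 16 h at 37 C. LiveBLAzer B/G FRET substrate was loaded for 2 h at room temperature before fluorescence reading.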

[10] = target: 5-hydroxytryptamine receptor 2A (Homo sapiens) (UniProt P28223); assay: 5-hydroxytryptamine receptor 2A (HTR2A) small molecule antagonists, cell-based qHTS assay (AID 1963586); also: nearly all actives have a fitted effect of over 45% in size
Sequence of 5-hydroxytryptamine receptor 2A (Homo sapiens) (P28223 whole entry, looked up): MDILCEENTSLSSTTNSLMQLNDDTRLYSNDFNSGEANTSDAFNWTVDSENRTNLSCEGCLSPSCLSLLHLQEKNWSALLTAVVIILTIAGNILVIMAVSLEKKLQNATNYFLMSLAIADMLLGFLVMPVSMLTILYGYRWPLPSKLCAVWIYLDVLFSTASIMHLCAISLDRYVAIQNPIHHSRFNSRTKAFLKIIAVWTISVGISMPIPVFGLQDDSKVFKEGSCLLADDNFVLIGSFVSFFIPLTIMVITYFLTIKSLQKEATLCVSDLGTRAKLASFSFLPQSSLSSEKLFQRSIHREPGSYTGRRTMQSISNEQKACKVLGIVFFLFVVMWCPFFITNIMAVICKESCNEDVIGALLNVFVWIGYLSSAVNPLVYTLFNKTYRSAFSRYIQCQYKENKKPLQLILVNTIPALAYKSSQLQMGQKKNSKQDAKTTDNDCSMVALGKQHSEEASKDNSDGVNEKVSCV
Method in brief: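 Antagonist-mode intracellular calcium assay: DOI (4 nM) added after 5 min compound pre-incubation at room temperature to dye-loaded HTR2A-CHO cells. Fluorescence followed for 3 min, sampled every second.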

[11] = target: 5-hydroxytryptamine receptor 2A (Homo sapiens) (UniProt P28223); assay: 5-hydroxytryptamine receptor 2A (HTR2A) small molecule agonists, cell-based qHTS assay (AID 1963587); also: nearly all actives have a fitted effect of over 30% in size
Method in brief: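 CHO cells stably expressing human HTR2A, plated 18 h, loaded with calcium dye 1 h at 37 C. Agonist mode: compounds added and intracellular calcium fluorescence recorded kinetically for 2 min at 1 sec intervals.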

[12] = target: Muscarinic acetylcholine receptor M1 (Homo sapiens) (UniProt P11229); assay: Cholinergic receptor muscarinic 1 (CHRM1) small molecule antagonists, cell-based qHTS assay (AID 1963588); also: nearly all actives have a fitted effect of over 40% in size; also: potency is read from the fitted curve at half-maximal effect
Sequence of Muscarinic acetylcholine receptor M1 (Homo sapiens) (P11229 whole entry, looked up): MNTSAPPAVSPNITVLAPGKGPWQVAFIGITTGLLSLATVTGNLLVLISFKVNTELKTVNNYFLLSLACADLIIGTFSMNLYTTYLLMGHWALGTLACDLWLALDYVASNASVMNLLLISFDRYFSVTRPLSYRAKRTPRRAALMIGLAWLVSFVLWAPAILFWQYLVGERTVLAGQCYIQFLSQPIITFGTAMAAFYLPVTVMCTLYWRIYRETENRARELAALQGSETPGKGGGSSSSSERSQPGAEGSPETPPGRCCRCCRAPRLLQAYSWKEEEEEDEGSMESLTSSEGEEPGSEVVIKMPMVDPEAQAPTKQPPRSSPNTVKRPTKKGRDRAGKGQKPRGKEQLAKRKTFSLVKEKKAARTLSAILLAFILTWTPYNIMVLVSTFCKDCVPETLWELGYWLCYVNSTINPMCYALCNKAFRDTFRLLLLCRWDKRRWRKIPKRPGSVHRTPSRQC
Method in brief: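 CHRM1-CHO calcium-flux assay, antagonist mode. Cells were seeded 18 h, dye-loaded 1 h at 37 C and given compound for 5 min at RT, then acetylcholine was added at 50nM. FDSS fluorescence was read 3 min; 15 concentrations, three runs.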

[13] = target: Muscarinic acetylcholine receptor M1 (Homo sapiens) (UniProt P11229); assay: Cholinergic receptor muscarinic 1 (CHRM1) small molecule agonists, cell-based qHTS assay (AID 1963589); also: nearly all actives have a fitted effect of over 35% in size
Method in brief: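 CHO cells stably expressing human CHRM1, seeded 18 h at 37 C/5% CO2, dye-loaded 1 h at 37 C, then given compound in agonist mode; intracellular calcium fluorescence read kinetically at 1 s intervals. Fifteen concentrations, three independent runs.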

[14] = cAMP Responsive Elements (CRE) small molecule agonists, cell-based qHTS assay (AID 1963590)
Method in brief: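 CRE-bla HEK 293T cells in DMEM with 10% dialyzed FBS, NEAA, pyruvate and 25 mM HEPES were plated 18 h at 37 C/5% CO2, then exposed to compounds in DMSO for 3 h before LiveBLAzer B/G FRET substrate addition.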

[15] = cAMP Responsive Elements (CRE) small molecule antagonists, cell-based qHTS assay (AID 1963591; active = well fitted inhibition curve with a large enough effect in the signal ratio in the repeat runs, not every such curve was filed as active; the % refers to the signal ratio)
Method in brief: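 CRE-bla HEK293T cells were plated 18 h at 37 °C/5% CO2, pinned with compound in DMSO, then stimulated with NKH477 at 0.25 uM final for 3 h. LiveBLAzer B/G FRET substrate was added and plates incubated 2 h at room temperature.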

[16] = target: Beta-2 adrenergic receptor (Homo sapiens) (UniProt P07550); assay: Adrenergic beta2 receptor (ADRB2) small molecule antagonists, cell-based qHTS assay (AID 1963592); also: series mostly up to about 92 µM; nearly all actives have a fitted effect of over 50% in size
Sequence of Beta-2 adrenergic receptor (Homo sapiens) (P07550 whole entry, looked up): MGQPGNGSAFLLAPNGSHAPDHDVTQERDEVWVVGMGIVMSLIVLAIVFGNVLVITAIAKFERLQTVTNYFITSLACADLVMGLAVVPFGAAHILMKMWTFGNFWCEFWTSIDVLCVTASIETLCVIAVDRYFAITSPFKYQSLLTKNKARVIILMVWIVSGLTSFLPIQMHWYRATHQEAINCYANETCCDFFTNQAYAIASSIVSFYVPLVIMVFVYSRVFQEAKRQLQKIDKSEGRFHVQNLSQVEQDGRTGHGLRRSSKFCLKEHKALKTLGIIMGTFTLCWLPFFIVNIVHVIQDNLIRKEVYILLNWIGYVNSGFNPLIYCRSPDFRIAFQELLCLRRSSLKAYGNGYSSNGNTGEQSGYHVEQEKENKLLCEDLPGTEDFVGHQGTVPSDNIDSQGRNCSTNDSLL
Method in brief: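 Cells (CHO, stable ADRB2 overexpression) incubated 18-20hr at 37C; compounds added from DMSO; agonist mix (1nM isoproterenol, 100uM IBMX, 25uM Ro-20-1724) added; 0.5hr RT; d2-cAMP and anti-cAMP-cryptate added; 1hr RT; 665/615 nm read.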

[17] = target: Beta-2 adrenergic receptor (Homo sapiens) (UniProt P07550); assay: Adrenergic beta2 receptor (ADRB2) small molecule agonists, cell-based qHTS assay (AID 1963593);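 also: CHO cells stably overexpressing human ADRB2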
Method in brief: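 CHO cells stably over-expressing ADRB2 were plated overnight at 37C, then dosed with compounds plus a stimulation mix containing 100uM IBMX and 25uM Ro-20-1724 for 0.5hr at room temperature. cAMP was measured by HTRF competition, 1hr.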

[18] = target: D(2) dopamine receptor (Homo sapiens) (UniProt P14416); assay: Dopamine D2 receptor (DRD2) small molecule agonists, cell-based qHTS assay (AID 1963594); also: nearly all actives have a fitted effect of over 35% in size
Sequence of D(2) dopamine receptor (Homo sapiens) (P14416 whole entry, looked up): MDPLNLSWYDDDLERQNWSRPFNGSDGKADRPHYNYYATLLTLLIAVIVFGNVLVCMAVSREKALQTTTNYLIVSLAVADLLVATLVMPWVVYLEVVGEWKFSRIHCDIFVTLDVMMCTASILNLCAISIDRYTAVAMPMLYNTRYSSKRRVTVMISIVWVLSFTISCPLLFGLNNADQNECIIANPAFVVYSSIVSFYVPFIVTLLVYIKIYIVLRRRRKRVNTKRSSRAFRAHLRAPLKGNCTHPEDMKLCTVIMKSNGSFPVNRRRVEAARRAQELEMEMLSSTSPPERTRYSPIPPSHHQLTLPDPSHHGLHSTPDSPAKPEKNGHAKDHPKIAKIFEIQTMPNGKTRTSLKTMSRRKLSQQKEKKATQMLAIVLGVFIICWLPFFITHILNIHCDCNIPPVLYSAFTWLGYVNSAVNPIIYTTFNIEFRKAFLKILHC
Method in brief: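 HEK293 cells stably expressing human DRD2, pre-treated with PDE inhibitor Ro20-1724 (0.1 mM final) and compound 10 min at room temperature, then stimulated with NKH477 (200nM […]) for 30 min. cAMP read by HTRF (665/620 nm).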

[19] = p53 small molecule agonists, cell-based qHTS assay with human liver microsomes: qHTS cell viability counter screen (AID 1963579); also: nearly all actives have a fitted effect of over 45% in size; also: potency is read from the fitted curve at half-maximal effect
Method in brief: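 In this multiplexed counter screen, the reporter plates were subsequently treated with CellTiter-Glo so that cell viability, reflected by luminescence, could be recorded for p53RE-bla cells dosed 16 h with compounds under microsomal activation (HLM and NADPH).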

[20] = target: D(2) dopamine receptor (Homo sapiens) (UniProt P14416); assay: Dopamine D2 receptor (DRD2) small molecule antagonists, cell-based qHTS assay (AID 1963595; active = well fitted inhibition curve with a large enough effect in the signal ratio in the repeat runs, with a control signal flat; the % refers to the signal ratio)
Method in brief: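 HEK293 cells stably expressing DRD2, preincubated with 0.1 mM Ro20-1724 and compounds 10 min, were stimulated with 200 nM NKH477 plus 12 nM quinpirole for 30 min at room temperature; cAMP measured by HTRF (665/620 nm).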

| SMILES | Potency [1] | Potency [2] | Potency [3] | Potency [4] | Potency [5] | Potency [6] | Potency [7] | Potency [8] | Potency [9] | Potency [10] | Potency [11] | Potency [12] | Potency [13] | Potency [14] | Potency [15] | Potency [16] | Potency [17] | Potency [18] | Potency [19] | Potency [20] |
| --- | --- | --- | --- | --- | --- | --- | --- | --- | --- | --- | --- | --- | --- | --- | --- | --- | --- | --- | --- | --- |
| CCCCOC(=O)c1ccccc1 | inactive | inactive | inactive | inactive | inactive | inactive | inactive | inactive | inactive | inactive | inactive | inactive | inactive | inactive | inactive | inactive | inactive | inactive | – | – |
| C=C(C)C1CCC(C)(O)CC1 (stereo not given) | inactive | inactive | inactive | inactive | inactive | inactive | inactive | inactive | inactive | inactive | inactive | inactive | inactive | inactive | inactive | inactive | inactive | inactive | – | – |
| Clc1ccc2cc3ccccc3cc2c1 | inactive | inactive | inactive | inactive | inactive | – | inactive | inactive | 40.7 µM (active) | inactive | inactive | inactive | inactive | – | – | inactive | – | inactive | inactive | inactive |
| CCCCCC/C=C\CCCCCCCC(=O)O | inactive | inactive | inactive | inactive | inactive | inactive | – | inactive | inactive | inactive | inactive | inactive | inactive | inactive | – | – | inactive | inactive | inactive | inactive |
| CCCCCCCCC(CO)CCCCCC (stereo not given) | inactive | inactive | inactive | inactive | inactive | – | inactive | inactive | – | inactive | inactive | inactive | inactive | inactive | inactive | inactive | inactive | – | inactive | – |
| Cc1cc2nc(N)sc2cc1C | inactive | inactive | inactive | inactive | inactive | – | inactive | inactive | inactive | inactive | – | inactive | inactive | inactive | – | – | inactive | inactive | inactive | inactive |
| C[C@H]1c2cccc(O)c2C(O)=C2C(=O)[C@]3(O)C(O)=C(C(N)=O)C(=O)[C@@H](N(C)C)[C@@H]3[C@@H](O)[C@@H]21 | inactive | inactive | inactive | inactive | inactive | – | inactive | inactive | inactive | inactive | inactive | inactive | inactive | – | – | inactive | inactive | inactive | inactive | inactive |
| O=c1[nH]sc2ccccc12 | 24.3 µM (active) | 12.2 µM (active) | inactive | inactive | inactive | inactive | – | inactive | inactive | inactive | – | inactive | – | – | – | – | inactive | – | – | inactive |
| O=C(O)COC(=O)Cc1ccccc1Nc1c(Cl)cccc1Cl | inactive | inactive | inactive | inactive | inactive | inactive | inactive | inactive | inactive | – | – | – | – | – | inactive | inactive | inactive | inactive | – | inactive |
| COCCOC(=O)CC#N | inactive | inactive | inactive | inactive | inactive | – | inactive | inactive | inactive | inactive | – | – | inactive | inactive | – | inactive | inactive | inactive | inactive | inactive |
| CCCOC(=O)CCCCC(=O)OCCC | inactive | inactive | inactive | inactive | inactive | inactive | inactive | inactive | inactive | inactive | inactive | inactive | inactive | inactive | inactive | inactive | – | inactive | – | inactive |
| CCCCN | inactive | 36.3 µM (active) | inactive | inactive | inactive | inactive | inactive | inactive | inactive | inactive | inactive | inactive | inactive | inactive | inactive | inactive | – | inactive | – | inactive |
| CCN(Cc1cccc(S(=O)(=O)O)c1)c1ccc(C(=C2C=CC(=[N+](CC)Cc3cccc(S(=O)(=O)O)c3)C=C2)c2ccc(O)cc2S(=O)(=O)[O-])cc1 | 33.1 µM (active) | inactive | inactive | inactive | inactive | – | 24.8 µM (active) | 11.1 µM (active) | – | inactive | inactive | inactive | inactive | inactive | inactive | – | – | – | 24.8 µM (active) | – |
| O[Si](c1ccccc1)(c1ccccc1)c1ccccc1 | inactive | inactive | inactive | inactive | inactive | inactive | inactive | – | – | inactive | inactive | inactive | inactive | inactive | inactive | inactive | – | – | – | inactive |
| Cc1cc2c(cc1CC(=O)c1sccc1S(=O)(=O)Nc1onc(C)c1Cl)OCO2 | 4.22 µM (active) | inactive | inactive | inactive | inactive | – | inactive | inactive | inactive | inactive | inactive | inactive | – | inactive | inactive | inactive | inactive | inactive | inactive | inactive |
| CC/C(C)=N\O[Si](C)(O/N=C(\C)CC)O/N=C(\C)CC | inactive | inactive | inactive | inactive | inactive | – | inactive | inactive | inactive | – | inactive | 3.39 µM (active) | inactive | inactive | inactive | inactive | – | inactive | inactive | inactive |
